Measurements from PubChem BioAssay (EPA / NIEHS).
Records with an inconclusive call do not appear. Activity calls are given as the source filed them. The calls were made as follows: active = hit-call score of the fitted dose curve at least 0.9, where 1 is the maximum; inconclusive = response in the unintended direction; inactive = score below 0.9.

Each compound was assayed on ABC Transporter (ABCB1), ABCB1 (gene 5243) (assay: CLD_ABCB1_6hr: CellzDirect (CLD) Gene Expression Assay for ABC Transporter (ABCB1) at 6 hours (AID 2283659);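 also: hits raise ABCB1 transcript above the DMSO vehicle baseline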).
Method: CLD_6hr is a cell-based, multiplexed-readout assay that uses hepatocyte, a human liver primary cell, with measurements taken at 6 hours after chemical dosing in a 96-well plate.CLD_ABCB1_6hr is one of 16 assay component(s) measured or calculated from the CLD_6hr assay. It is designed to make measurements of mRNA induction, a form of inducible reporter, as detected with chemiluminescence signals by Quantitative Nuclease Protection Assay (qNPA) technology.Data from the assay component CLD_ABCB1_6hr was analyzed at the endpoint, CLD_ABCB1_6hr, in the positive analysis fitting direction relative to DMSO as the negative control and baseline of activity. Using a type of inducible reporter, gain-of-signal activity can be used to understand changes in the reporter gene as they relate to the gene ABCB1. Furthermore, this assay endpoint can be referred to as a primary readout. To generalize the intended target to other relatable targets, this assay endpoint is annotated to the transporter intended target family, where subfamily is ABC transporter.
Human hepatocyte cultures were treated daily for two consecutive days with fresh dosing solutions containing appropriate concentrations of the 320 ToxCast chemicals (chemical identities were blinded to CellzDirect and other ToxCast collaborators), vehicle control (0.2% DMSO), and positive control inducers as summarized in Table 1. Due to the large number of treatment groups and chemicals examined, the ToxCast chemicals were divided into two groups (spanning two independent cultures of hepatocytes from separate donor preparations (Hu778: ToxCast plates 1 and 2; Hu776: ToxCast plates 3 and 4). Each preparation of human hepatocyte cultures was treated with respective vehicle control, medium only control, set of six positive controls/reference chemicals for the five hepatic receptor pathways, and a subset of eight of the ToxCast chemicals (indoxacarb, pyrithiobac-sodium, norflurazon, cyhalofop-butyl, methomyl, thiram, acetochlor, and propiconazole). These replicate data, coupled with internal replicates designed within the blinded ToxCast chemical library, provided additional data to evaluate interindividual differences between hepatocyte preparations and their potential impact on chemical profiles.Cell morphology and integrity were evaluated using phase-contrast microscopy as an indicator of hepatocyte cell health (Tyson & Green, 1987). Cultures for each treatment group (i.e., media, vehicle [0.2% DMSO], positive control inducers [multiple concentrations], and the ToxCast chemicals [multiple concentrations]) were observed and cell morphology was assessed relative to vehicle control cultures at each harvest time point (0, 6, 24, or 48 h). […] Images were evaluated at the conclusion of the study to assess changes in cell integrity and account for the effects of chemical exposure on uncharacteristic changes in concentration-dependent gene expression profiles. The results from these determinations of apparent cytotoxicity were annotated (yes/no) alongside the corresponding qNPA data for reference.At the conclusion of each treatment period, hepatocyte cultures (96-well) were washed with 1 volume of HBSS, lysed by addition of 25 ul ArrayPlate lysis buffer (HTG, Tucson, AZ), and 70 ul/well of Denaturation Oil, denatured by incubation at 95C for 10 min, and frozen at approximately -70C until analysis by nuclease protection assay (qNPA) (Roberts et al., 2007). For qNPA analysis, cell lysates were thawed at 50C for approximately 30 min, qNPA probes were added, and samples were incubated at 95C for 10 min to begin the detection process by denaturing the target RNA, dissociating the duplexes and secondary structure hybridization. At the conclusion of the hybridization period, S1 nuclease reagent was added to each sample to digest all nonprotected nucleotides at 50C for 60-90 min. […]

| SMILES | outcome |
| --- | --- |
| COc1cccc(C(=O)NN(C(=O)c2cc(C)cc(C)c2)C(C)(C)C)c1C | inactive |
| CC(C1CC1)C(O)(Cn1cncn1)c1ccc(Cl)cc1 (stereo not given) | inactive |
| CON=C(C(=O)OC)c1ccccc1CON=C(C)c1cccc(C(F)(F)F)c1 | inactive |
| CC(C)[C@H](C(=O)O[C@H](C#N)c1cccc(Oc2ccccc2)c1)c1ccc(Cl)cc1 | inactive |
| CCCSP(=O)(OCC)Oc1ccc(Br)cc1Cl (stereo not given) | inactive |
| CN(C)[C@@H]1C(=O)C(C(N)=O)=C(O)[C@@]2(O)C(=O)C3=C(O)c4c(O)cccc4[C@@](C)(O)[C@H]3[C@H](O)[C@@H]12 | inactive |
| CCc1cccc(C)c1N(C(=O)CCl)C(C)COC (stereo not given) | inactive |
| COP(=O)(OC)OC(Br)C(Cl)(Cl)Br (stereo not given) | inactive |
| CCOC(=O)CC(SP(=O)(OC)OC)C(=O)OCC (stereo not given) | inactive |
| CSc1nc(NC(C)C)nc(NC(C)C)n1 | inactive |
| CSC1=N[C@@](C)(c2ccccc2)C(=O)N1Nc1ccccc1 | inactive |
| CCCCN(CC)c1c([N+](=O)[O-])cc(C(F)(F)F)cc1[N+](=O)[O-] | inactive |
| CC1=NNC(=O)N(/N=C/c2cccnc2)C1 | inactive |
| CCOP(=S)(OCC)Oc1ccc2c(C)c(Cl)c(=O)oc2c1 | inactive |
| S=C1NCCN1 | inactive |
| CCCOCC(=Nc1ccc(Cl)cc1C(F)(F)F)n1ccnc1 | inactive |
| CN1COCN(Cc2cnc(Cl)s2)C1=N[N+](=O)[O-] | inactive |
| COP(=O)(NC(C)=O)SC (stereo not given) | inactive |
| CNc1cnn(-c2cccc(C(F)(F)F)c2)c(=O)c1Cl | inactive |
| CCC(CC)Nc1c([N+](=O)[O-])cc(C)c(C)c1[N+](=O)[O-] | inactive |

| SMILES | outcome |
| --- | --- |
| CCOP(=S)(OCC)SCCSCC | inactive |
| CNC(=O)ON=C(C)SC | inactive |
| CC1(C(=O)Nc2ccc(O)c(Cl)c2Cl)CCCCC1 | inactive |
| O=C(O)c1cc(Oc2ccc(C(F)(F)F)cc2Cl)ccc1[N+](=O)[O-] | inactive |
| CCCCSP(=O)(SCCCC)SCCCC | inactive |
| CNC(=O)ON=C(SC)C(=O)N(C)C | inactive |
| Nc1nc(N)nc(NC2CC2)n1 | inactive |
| Cc1ccn2nc(S(=O)(=O)Nc3c(F)cccc3F)nc2n1 | inactive |
| CNC(=O)Oc1cccc2c1OC(C)(C)O2 | inactive |
| CCOP(=S)(OCC)Oc1ccc([N+](=O)[O-])cc1 | inactive |
| CCc1cnc(C2=NC(C)(C(C)C)C(=O)N2)c(C(=O)O)c1 (stereo not given) | inactive |
| C[Si](Cn1cncn1)(c1ccc(F)cc1)c1ccc(F)cc1 | inactive |
| CC(Oc1cccc(Cl)c1)C(=O)O (stereo not given) | inactive |
| CCCCOC(=O)[C@@H](C)Oc1ccc(Oc2ccc(C#N)cc2F)cc1 | inactive |
| COc1cc(OC)nc(Sc2cccc(Cl)c2C(=O)O)n1 | inactive |
| CCOP(=S)(OCC)Oc1cc(C)nc(C(C)C)n1 | inactive |
| C#CCC1=C(C)C(OC(=O)C2C(C=C(C)C)C2(C)C)CC1=O (stereo not given) | inactive |
| COc1ccc(C(=CC(=O)N2CCOCC2)c2ccc(Cl)cc2)cc1OC | inactive |
| C[N+]1(C)CCCCC1 | inactive |
| CCOP(=S)(OCC)OC(Cl)C(Cl)(Cl)Cl (stereo not given) | inactive |
